aSyn 5UTR act: Activators via SNCA 5'UTR binding, MLPCN; alpha-synuclein 5'UTR reporter, activators screen; activity score, % (tested at 7.5 µM), hits read low; hit rate 7.1% among 300,000; AID 1814, 2009; in the data active means activity score below about -60%
Active calls of the source: *. Not all results are given here.

SMILES	aSyn 5UTR act
O=C(CCl)N(c1ccccc1)C1CCS(=O)(=O)C1 (stereo not given)	-109*
c1cncc(-c2nc3ccccc3s2)c1	-148*
Cc1nc(C)c(-c2csc(Nc3ncccc3C)n2)s1	-240*
CCS(=O)(=O)c1ncc(Cl)c(C(=O)Nc2ccc(S(=O)(=O)N3CCCC(C)C3)cc2)n1 (stereo not given)	72
O=C(CSc1nnc(-c2ccc(F)cc2)o1)N1CCCC1	-114*
CSc1ccccc1NC(=O)COc1ccccc1Cl	-65*
O=C(COc1ccc(F)cc1Br)NCc1ccccn1	-88*
O=c1c2ccccc2oc2cc(NCCCN3CCOCC3)ccc12	-127*
Cc1c(Cl)c(C(=O)NNC(=S)Nc2ccccc2)nn1C	-102*
CN(Cc1ccccc1)C(=O)C(C(=O)c1ccc(F)cc1)n1cc(Cl)ccc1=O (stereo not given)	-67*
CSc1ccc(-c2nc(CN(C)C3CCOC3)c(C)o2)cc1 (stereo not given)	-81*
Cc1ccc(C(=O)/C=C\C(=O)c2ccc(C)cc2)cc1	-63*
CC(=O)Nc1ccc(NC(=O)c2ccccc2S(=O)(=O)c2ccccc2[N+](=O)[O-])cc1	-81*
NC1=NC(=O)/C(=C\c2cc([N+](=O)[O-])ccc2Cl)S1	-95*
C/C(=N/NC(=O)c1ccoc1C)c1ccc(NC(=O)c2ccncc2)cc1	-206*
Cc1c(NC(=O)/C(C#N)=C/c2ccc(-c3ccccc3Cl)o2)c(=O)n(-c2ccccc2)n1C	56
Cn1c(/C(C#N)=C(\O)c2ccc(Cl)s2)nc2ccccc21	-80*
O=C(Nc1ccc2c(c1)OCO2)N1CCN(S(=O)(=O)c2ccc(Cl)cc2)CC1	-68*
Fc1ccc(-c2ncc3ccccn23)cc1	-101*
CS/C(N)=N/N=C/c1ccc([N+](=O)[O-])cc1	-133*
Cc1cc(NC(=O)c2coc(=O)c(Br)c2)ccc1C(C)C	-75*
CCCCOc1ccc(-c2nnn(CC(=O)NCc3ccco3)n2)cc1	-165*
Cc1ccc(NC(=O)CN(C)S(=O)(=O)c2cccs2)cc1F	-64*
COc1ccc(OCc2cc(C(=O)NC(C)c3csc(C)n3)no2)c(Cl)c1 (stereo not given)	-119*
O=[N+]([O-])c1cc(/C=N/N/C(=N/c2ccccn2)c2ccccn2)ccc1O	-91*
SMILES	aSyn 5UTR act
Cc1ccc(OCC(=O)Nc2cccc(O)c2)cc1C	-172*
Cc1cc(C(=O)C(C)Sc2cccc[n+]2[O-])c(C)n1-c1ccc(Cl)cc1 (stereo not given)	-82*
CCn1nccc1C(=O)Nc1ccc(Cl)cn1	-96*
Cc1nc(NC(=O)C23CC4CC(CC(C4)C2)C3)sc1Cc1ccc2c(c1)OCO2	-184*
C/C(Cc1ccccc1)=N\NC(=O)c1ccccn1	-67*
Cc1c(C(=O)c2ccccc2)oc2ccc3ccccc3c12	-116*
CCOc1ccc2nc(NC(=O)Nc3cccs3)sc2c1	-103*
Cc1ccc(NC(=S)c2ccc(N(C)C)cc2)cc1	55
CCn1c(C)cc(/C=C2/NC(=O)N(c3ccccc3)C2=O)c1C	-153*
CN(Cc1cccnc1)C(=O)c1cc(COc2ccc3c(c2)CCCC3)on1	-127*
CCN(CC)CCN(C(=O)c1cc2c(ccc3ccccc32)oc1=O)c1nc2cc3c(cc2s1)OCCO3	78
COc1ccc2nc(/C=N/NC(=O)CCCCCNC(=O)OC(C)(C)C)ccc2c1	-70*
CC(=O)N1CCN(c2ccc(NC(=O)c3cccc(C)c3)cc2)CC1	-73*
COc1ccc(O)c(-c2cc(-c3ccc(F)cc3)n[nH]2)c1	-121*
O=C(COc1ccc(Cl)cc1Br)Nc1ccncc1	-146*
O=C(Nc1ccc(-c2cn3ccsc3n2)cc1)C1CC1	-159*
N#Cc1c(NC(=O)C2CCCO2)sc2c1CCCCCC2 (stereo not given)	-98*
O=C(/C=C/Nc1ccccc1)c1ccc(Cl)cc1Cl	-122*
CC(/C=C/c1ccccc1)=N/NC(=O)c1cnccn1	-120*
Cc1ccc(S(=O)(=O)NC(=O)Nc2ccc(N(C)C)cc2)cc1	-111*
CN(Cc1ccsc1)C(=O)CCc1nnc(CCCc2ccccc2)o1	-119*
COc1ccc(NC(=O)C#Cc2ccccc2)cc1	-385*
COc1ccc2nc(Nc3ccccc3)sc2c1	-119*
CCn1cc(/C=C/C(=O)Nc2ccc(C)cc2Br)cn1	-82*
CCC(=O)NC(=S)Nc1ccc(NC(=O)c2ccco2)cc1	-86*
SMILES	aSyn 5UTR act
CCOc1ccc(/C=C/C(=O)c2ccccc2)cc1	-179*
COc1cccc(N2CCN(C(=O)c3ccc4nc(N5CCCCC5)sc4c3)CC2)c1	-153*
C/C(=C\C(=S)Nc1ccccc1)Nc1cccc2ccccc12	-104*
Cn1c(/C=C/c2ccccc2[N+](=O)[O-])nc2ccccc2c1=O	-133*
CCc1ccc(CNc2ccc3c(c2)ncn3C)cc1	-156*
Cc1ccc(/C(N)=N/OC(=O)c2ccc(F)cc2)cc1	-194*
COC(=O)c1ccccc1NC(=O)COC(=O)c1ccccc1N=Nc1ccc(N(C)C)cc1	-80*
Cc1cc(CNC(=O)c2cccc(OC3CCN(S(=O)(=O)N(C)C)CC3)c2)on1	-139*
COc1ccc2c(C)nc(Nc3nc(C)c(C)c(=O)[nH]3)nc2c1	103
Cc1ccc(N=Nc2c(C)[nH]n(C(N)=S)c2=O)cc1C	-258*
CCN(CC)c1ccc2cc(-c3nc4ccccc4n3C)c(=O)oc2c1	-226*
CCn1c(O)c(C=Nc2ccccc2)sc1=S	-153*
CCCCNC(=O)Nc1nc2ccccc2s1	-81*
COc1cccc(NC(=O)C(=O)NCCC2CCCCN2S(=O)(=O)c2ccccc2)c1 (stereo not given)	-158*
Cc1ccc(C(=O)Nc2ccc3c(c2)OCCO3)cc1	89
Cn1cccc1/C=N/NC(=O)c1ccccn1	-71*
Cc1[nH]n(-c2ccccc2)c(=O)c1N=Nc1ccccc1O	50
S=C(N/N=C/c1ccco1)NC1CC2CCC1C2 (stereo not given)	-90*
COc1ccc(/C=C2\COc3ccccc3C2=O)c(OC)c1	-140*
NCCOc1ccc(C23CC4CC(CC(C4)C2)C3)cc1	81
COCc1cc(C)nc(Nc2ccc(C)c(C)c2)c1C#N	-71*
COc1cc(Cl)ccc1OCc1cc(C(=O)N(C)Cc2cccc3cnccc23)no1	-77*
COc1cc2c(cc1OC)C(c1ccccc1)N(C(=O)CCl)CC2 (stereo not given)	-86*
Cc1ccc2oc(C(=O)Nc3nnc(C)s3)c(C)c2c1	-68*
COc1cccc(NCc2cc(=O)oc3cc(-c4ccccc4)c(O)cc23)c1	-128*
SMILES	aSyn 5UTR act
N#C/C(=C\c1ccc(Cl)cc1)c1nc2ncccc2[nH]1	-94*
COc1cccc(C(=O)CSc2nccn2C)c1	-84*
Cn1cnnc1SCC(=O)c1c[nH]c2ccccc12	-92*
Cc1occc1C(=O)Nc1ccc(OCc2ccccc2)cc1	-147*
O=[N+]([O-])c1cccc(-c2ccc(SCc3ccccn3)nn2)c1	-97*
O=[N+]([O-])c1ccc(-c2nc3ccc([N+](=O)[O-])cc3[nH]2)cc1	-143*
Cc1cc(=O)oc2cc(NC(=O)c3cccc(S(C)(=O)=O)c3)ccc12	-97*
CC1(C)CC(N=c2cc(-c3ccccc3)oc3ccc(Cl)cc23)CC(C)(C)N1	99
NNc1nc(-c2ccccc2)nc2sc3c(c12)CCCC3	-65*
CC(=O)c1c(C)[nH]c(C(=O)Nc2ccc(C)cc2Br)c1C	-131*
Cc1ccc(-c2ccc(SCC(=O)NCC3CCCO3)nn2)cc1 (stereo not given)	-85*
c1ccc(CSc2nnc(-c3ccco3)o2)cc1	-97*
CCOC(CNC(=O)c1ccc2nc(N3CCC(C)CC3)sc2c1)OCC	-180*
O=C(N/N=C/c1cccs1)c1ccccn1	-79*
O=C(c1ccc(S(=O)(=O)c2cccc(Cl)c2)c([N+](=O)[O-])c1)N1CCN(c2ccccn2)CC1	-62*

High-throughput results from PubChem.
